In PubChem BioAssay (NCI):
The panel holds about 79,000 compounds, 15% with a hit somewhere; the sample as a whole holds those more often. No stated cut-off is given here; in the data, active means growth inhibition above about 70%; inactive means the rest.

Key:
[1] = NCI Yeast Anticancer Drug Screen. Data for the rad50 strain (AID 155);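 further: 0% = growth of vehicle-only cultures of the same strain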; conditions: S. cerevisiae rad50 strain growth inhibition; at 50.0 µM; active compounds read high
Summary of the method: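 Genetically altered yeast (DNA repair pathway); compound treatment; growth inhibition vs vehicle ctrl.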

[2] = NCI Yeast Anticancer Drug Screen. Data for the mec2-1 strain (AID 157); conditions: S. cerevisiae mec2-1 strain, at 50.0 µM, active compounds read high
Summary of the method: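 Mutant yeast (mec2-1) grown with compound; growth inhibition relative to vehicle control reported.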

[3] = NCI Yeast Anticancer Drug Screen. Data for the sgs1 mgt1 strain (AID 161);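 further: 0% = growth of cultures given vehicle only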; conditions: S. cerevisiae sgs1 mgt1 strain, at 50.0 µM, active compounds read high
Summary of the method: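 Percent growth inhibition was derived by comparing compound-exposed mutant yeast with vehicle-exposed cultures. The strain carries alterations in DNA damage repair.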

[4] = NCI Yeast Anticancer Drug Screen. Data for the cln2 rad14 strain (AID 165);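 further: 0% = growth equal to vehicle treated cultures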; conditions: S. cerevisiae cln2 rad14 strain, at 50.0 µM, active compounds read high
Summary of the method: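 Readout is yeast growth inhibition versus vehicle-treated controls, using a strain with cln2 and rad14 alterations exposed to compound.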

[5] = NCI Yeast Anticancer Drug Screen. Data for the bub3 strain (AID 167); conditions: S. cerevisiae bub3 mutant strain, at 50.0 µM, active compounds read high
Summary of the method: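 Yeast carrying a defined mutation is treated with each compound, and growth is compared with that of vehicle-exposed cells to give inhibition.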

[6] = NCI Yeast Anticancer Drug Screen. Data for the mlh1 rad18 strain (AID 175); conditions: S. cerevisiae mlh1 rad18 strain growth inhibition; at 50.0 µM; active compounds read high
Summary of the method: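 Genetically defined yeast (DNA repair-deficient) exposed to compounds; growth inhibition determined relative to vehicle.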

Measured: growth inhibition

O=c1[nH]nc(SCc2ccccc2)c(=O)[nH]1
inactive: [1] -18.1% | [2] -3.5% | [3] -16.6% | [4] -5.8% | [5] 0% | [6] -18.9%

O=c1oc2ccccc2cc1S(=O)(=O)c1ccccc1
inactive: [1] 1.35% | [2] 4.8% | [3] 1.4% | [4] -53.1% | [5] -0.95% | [6] 18.4%

CC1=NOC2(C1)/C(=N/O)CCC/C2=N\O (centres undefined)
inactive: [1] -3.65% | [2] -25.1% | [3] -1.5% | [4] 20.9% | [5] -11.6% | [6] 0.45%

CC1CC=C2CCCCC2(C)C1C (centres undefined)
inactive: [1] 8.7% | [2] 13.7% | [3] 16.2% | [4] -30.9% | [5] -40.6% | [6] 3.7%

OCC1OC(n2cnc3c(Cl)nc(Nc4ccc(Cl)c(Cl)c4)nc32)CC1O (centres undefined)
inactive: [1] 7.45% | [2] -0.2% | [3] -12.9% | [4] -0.4% | [5] -16.9% | [6] 66%

CCOC(=O)/C=C/C(=O)NN
inactive: [1] 11.4% | [2] -6.35% | [3] 2.6% | [4] -26% | [5] 0.4% | [6] 5.6%

COc1cccc(Oc2c(O)c3ccc(OC)cc3oc2=O)c1
inactive: [1] 1% | [2] 11.2% | [3] -2.1% | [4] 27.2% | [5] 0.05% | [6] 8.75%

COc1ccc2[nH]c(=O)ccc2c1
inactive: [1] 1.6% | [2] 0.35% | [3] -2.3% | [4] -0.5% | [5] 12.7% | [6] -2.95%

NC1=NC(c2ccccc2)C2=C(N1)C(=O)N(c1ccc(Br)cc1)C2 (centres undefined)
inactive: [1] 43.3% | [2] -7.75% | [3] -2.45% | [4] -12.3% | [5] 7.7% | [6] -2.65%

CCOC(=O)/C(C#N)=C/c1ccccc1F
inactive: [1] 22.9% | [2] 13.5% | [3] 20.4% | [4] 1.4% | [5] 14.8% | [6] 40.8%

CCCc1nc(N)[nH]c(=O)c1I
inactive: [1] -26% | [2] -9.1% | [3] -15.1% | [4] 5.3% | [5] 7.8% | [6] 0.45%

Cc1ccc(NC(=O)/C=C2\CONC(c3ccccc3)=N2)cc1
inactive: [1] -10.1% | [2] -5.7% | [3] -8.3% | [4] -15.2% | [5] -6.9% | [6] 1.75%

O=C(NCc1ccccc1)C(c1ccccc1)c1ccccc1
inactive: [1] 1.85% | [2] 4.9% | [3] 2.6% | [4] 5.7% | [5] -9.1% | [6] 0.8%

O=C(Nc1ccc(Cl)cc1)c1ccc(Cl)c(Cl)c1
inactive: [1] -1.6% | [2] 14.8% | [3] 7.1% | [4] -8.6% | [5] 11.8% | [6] -9.6%

COc1ccc2c3c([nH]c2c1)C1CC2C(CC(O)C(OC)C2C(=O)O)CN1CC3 (centres undefined)
inactive: [1] -6.35% | [2] -23.7% | [3] -1.75% | [4] 15.2% | [5] 0.15% | [6] -4.9%

O=C(NC1(C(=O)O)CCCC1)C(F)(F)F
inactive: [1] -13.8% | [2] 14.7% | [3] -14.2% | [4] -25.3% | [5] 2.45% | [6] -8.25%

O=C(NC1C=Nc2ccc(Cl)cc2NC1=O)c1ccc(Cl)cc1 (centres undefined)
inactive: [1] 18% | [2] 20.9% | [3] 31.4% | [4] 23.6% | [5] 6.95% | [6] 31.6%

COC(=O)N(c1ccccc1)c1ccccn1
inactive: [1] -16.6% | [2] -9.95% | [3] -10.2% | [4] 10.7% | [5] 4.3% | [6] -22.6%

CC(C)OCCCNc1ncnc2c1cnn2-c1ccc(Cl)cc1
inactive: [1] 3.55% | [2] -9.15% | [3] 3.55% | [4] -11.8% | [5] -13.6% | [6] -4.9%

N=C(N)SCC(O)c1ccccc1 (centres undefined)
inactive: [1] 6.35% | [2] -11.4% | [3] -13.6% | [4] -42.4% | [5] -3.1% | [6] -19.5%

Cc1cn(C2CC(OC(=O)C(Cc3ccccc3)NC(=O)OCc3ccccc3)C(COC(=O)C(Cc3ccccc3)NC(=O)OCc3ccccc3)O2)c(=O)[nH]c1=O (centres undefined)
inactive: [1] -14.9% | [2] -3.65% | [3] -13.3% | [4] -26.7% | [5] -12.9% | [6] 14.3%

N#CC(C#N)=Cn1c(=S)[nH]c2ccc([N+](=O)[O-])cc21
inactive: [1] -13.4% | [2] -19.6% | [3] 2.75% | [4] 20.8% | [5] -9% | [6] -4.55%

CCOC(=O)c1ccc(-n2c(SCC)nc3sc(C)c(C)c3c2=O)cc1
inactive: [1] -18.9% | [2] -17.8% | [3] -40.5% | [4] -38.5% | [5] -31.8% | [6] -29.3%

C=CCNC(=S)NNC(=O)c1c(C)nc2sccn12
inactive: [1] -4.75% | [2] -10.8% | [3] -12.1% | [4] 0.25% | [5] -14.2% | [6] -5.9%

CC(=O)OC1(C#N)CC2OC1C1N=NN(C(=O)OC(C)(C)C)C21 (centres undefined)
inactive: [1] 18.2% | [2] 2.15% | [3] 4.8% | [4] 21.8% | [5] 16.1% | [6] 19.2%

C=C(C)CC1CN2CCc3cc(OC)c(OC)cc3C2CC1=O (centres undefined)
inactive: [1] 25.3% | [2] 6.85% | [3] 24.8% | [4] 18.8% | [5] 43.6% | [6] 26.6%

Cc1cc(C)c(C#N)c(N)n1
inactive: [1] -0.8% | [2] -12.8% | [3] -14.3% | [4] -17.9% | [5] 7.7% | [6] -14.9%

COc1ccc(CNc2nc3ccc(C(F)(F)F)cc3nc2-c2ccccc2)cc1OC
inactive: [1] -33.8% | [2] 3.7% | [3] 17.6% | [4] 6.45% | [5] 1.05% | [6] -11.9%

O=[N+]([O-])c1cccnc1Sc1ncccn1
inactive: [1] -7.25% | [2] -12.2% | [3] -10.2% | [4] -23.1% | [5] -25.6% | [6] -6.2%

N/N=C(\N)SCc1ccc(N=C=S)cc1
inactive: [1] -4.8% | [2] 6.85% | [3] 17.4% | [4] 18.9% | [5] 16.5% | [6] 15.5%

O=C1CC2C(=O)N(Cc3ccccc3)C(=O)C2C(=O)N1 (centres undefined)
inactive: [1] -3.1% | [2] -12.9% | [3] -5.3% | [4] 1.85% | [5] -3.1% | [6] 1.25%

COC(=O)N[C@H](C(=O)O)C(C)O[Si](C)(C)C(C)(C)C (some centres undefined)
inactive: [1] -16.2% | [2] -14% | [3] -52.6% | [4] 8.2% | [5] -33% | [6] -34.5%

O=C1NC(C(=O)O)CC1O (centres undefined)
inactive: [1] 4.1% | [2] 23.9% | [3] 5.05% | [4] 14.2% | [5] 17.9% | [6] 17.6%

O=C(Cc1cccc(CC(=O)c2ccccc2)n1)c1ccccc1
inactive: [1] 9.25% | [2] -4.75% | [3] 18.5% | [4] -52.2% | [5] -43% | [6] 10.4%

OCC(O)COCCCCCCCCCCCCCC1C=CCC1 (centres undefined)
inactive: [1] -35.8% | [2] -43.5% | [3] -35% | [4] -4.3% | [5] -23.5% | [6] -30.7%

COc1ccc(/C=N/N2CN(C(C)C(=O)O)B(NC34CC5CC(CC(C5)C3)C4)N=C2N)cc1OC (centres undefined)
inactive: [1] -16.6% | [2] -14.2% | [3] 10.3% | [4] -25.2% | [5] 1.3% | [6] -6.4%

COc1cccc(-c2cc(=O)c3cc(Cl)cnc3[nH]2)c1
inactive: [1] 5.35% | [2] 2.7% | [3] 4.2% | [4] 31.1% | [5] 11.8% | [6] 5.1%

Cc1c(Br)c(C)[n+]([O-])n1O
inactive: [1] 4% | [2] 8.75% | [3] 5.05% | [4] -17% | [5] 26.4% | [6] 0.2%

CC(=O)Nc1ccc(/C=C2\CCOC2=O)cc1[N+](=O)[O-]
inactive: [1] 6.8% | [2] 8.2% | [3] 7.15% | [4] 57.5% | [5] 8% | [6] 3.6%
